# Bioassay records from PubChem BioAssay.
# p53 PUMA act – restores mutant p53 pathway signaling in SW480 cells. SW480 PUMA-promoter luciferase, p53 mutant reactivation. 1.5% of 28,000 active. AID 624151. activation, % at 9.98 µM; in the data active = activation above about 52%; inconclusive = no clear call, values can overlap the other calls
# STK33 kin inh – blocks human STK33 kinase activity; 0.44% of 27,000 active; ADP-Glo luminescence, MBP substrate; AID 2322; inhibition, % at 12.5 µM; in the data active = inhibition above about 20%; inconclusive = no clear call, values can overlap the other calls
# NOMO-1 viab – STK33 inhibitor candidate reducing NOMO-1 cell viability; inhibition, % (test concentration not listed); NOMO-1 AML viability, CellTiter-Glo luminescence, 72 h; 7.5% of 37,000 active; in the data active = inhibition above about 80%; inconclusive = no clear call, values can overlap the other calls
# ID4 SMM – ID4 (human) binding; small molecule microarray, Flag-ID4 binding, fluorescence F/B; calls only; 1.2% of 31,000 active; AID 624137; call rule not given here;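 also: a binder raises fluorescence above local background on the spot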
# Target sequence (P47928 whole entry, looked up): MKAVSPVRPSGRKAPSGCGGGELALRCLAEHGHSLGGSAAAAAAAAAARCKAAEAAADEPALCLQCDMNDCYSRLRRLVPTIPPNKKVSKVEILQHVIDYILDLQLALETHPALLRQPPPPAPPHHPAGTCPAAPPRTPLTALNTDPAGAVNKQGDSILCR
# The depositor's hits bear a star; i = inactive; ? = inconclusive; . = no result given; + = active, no number. The full list was thinned out, with hits kept by preference.
SMILES,p53 PUMA act,STK33 kin inh,NOMO-1 viab,ID4 SMM
O=C(NC(Cc1ccc(O)cc1)C(=O)O)c1ccccc1 (stereo unspecified),43,0,.,+
CC(C)c1ccc2oc(-c3ccc(Cl)c(NC(=O)COc4ccc([N+](=O)[O-])cc4)c3)nc2c1,-13,1,110*,i
C[C@@H]1CN([C@@H](C)CO)C(=O)c2cc(NC(=O)Nc3ccc(C(F)(F)F)cc3)ccc2O[C@@H]1CN(C)C(=O)Nc1cccc2ccccc12,.,.,78,.
C[C@@H]1CN([C@H](C)CO)C(=O)c2cccc(NS(=O)(=O)c3cccs3)c2O[C@@H]1CN(C)S(=O)(=O)c1ccc(F)cc1,.,.,24,.
COc1ccc(NC(=O)Nc2ccc3c(c2)C(=O)N([C@H](C)CO)C[C@@H](C)[C@H](CN(C)S(C)(=O)=O)O3)cc1,.,.,-10,.
Cc1ccc(S(=O)(=O)Nc2cccc3c2O[C@H](CN(C)Cc2ccc(Cl)c(Cl)c2)[C@H](C)CN([C@H](C)CO)C3=O)cc1,-7,.,41,.
COc1cc(O)c2c(=O)c(OC)c(-c3ccc(OC)c(OC)c3)oc2c1,-7,-4,31,i
COc1ccc(NC(=O)N(C)C[C@@H]2Oc3ccc(NS(C)(=O)=O)cc3C(=O)N([C@@H](C)CO)C[C@H]2C)cc1,.,.,28,.
C[C@@H]1CN([C@@H](C)CO)C(=O)c2cccc(NC(=O)Nc3ccccc3)c2O[C@H]1CN(C)Cc1ccc(Oc2ccccc2)cc1,.,.,113*,.
CN(C)c1cccc(N2C(=S)SC3CS(=O)(=O)CC32)c1 (stereo unspecified),11,.,.,i
C[C@H](CO)N1C[C@H](C)[C@H](CN(C)Cc2ccc3c(c2)OCO3)Oc2ccc(NC(=O)CCCCCC(=O)Nc3ccccc3N)cc2CC1=O,.,.,132*,.
COc1cc(S(=O)(=O)n2nc(C)cc2C)c(OC)cc1Cl,0,-2,28,i
c1ccc(-n2nnnc2CSc2nnnn2-c2ccccc2)cc1,2,-5,3,i
Cc1cc(C)c(Cn2c(CCCO)nc3ccccc32)c(C)c1,6,1,60,i
COc1ccc(-c2csc3ncn(CC(=O)Nc4sc5c(c4C#N)CCC5)c(=O)c23)cc1OC,-8,2,23,+
COC(=O)c1c(NC(=O)C2CC(=O)NN2Cc2ccccc2)sc2c1CCC(C)C2 (stereo unspecified),12,6,109*,i
Cc1cc(C(=O)Nc2cccc3c2O[C@H](CN(C)Cc2ccc(C(=O)Nc4ccccc4N)cc2)[C@H](C)CN([C@@H](C)CO)C3=O)n(C)n1,.,.,128*,.
COC(=O)C(NC(=O)c1ccc([N+](=O)[O-])o1)C(C)C (stereo unspecified),4,-3,113*,i
Cc1ccc2oc(-c3cccc(NC(=O)COc4ccc(Br)cc4)c3C)nc2c1,44,3,10,i
COc1cc2occ(-c3ccc4c(c3)OCO4)c(=O)c2c(OC)c1OC,21,-3,19,i
CNC[C@H]1Oc2ccc(NS(C)(=O)=O)cc2CC(=O)N([C@H](C)CO)C[C@H]1C,-7,-3,11,i
COc1ccc(S(=O)(=O)Nc2cccc3c2O[C@H](CN(C)C(=O)Nc2ccccc2)[C@H](C)CN([C@@H](C)CO)C3=O)cc1,.,.,14,.
Cc1ccc(S(=O)(=O)Nc2ccc3c(c2)CC(=O)N([C@H](C)CO)C[C@H](C)[C@H](CN(C)Cc2ccc(C(F)(F)F)cc2)O3)cc1,.,3,104*,.
O=C(CSc1nnc(-c2cccnc2)n1-c1ccccc1)N1CCN(c2ccc(F)cc2)CC1,-3,0,20,+
C[C@@H]1CN([C@@H](C)CO)C(=O)c2cc(NC(=O)Nc3ccc(C(F)(F)F)cc3)ccc2O[C@@H]1CN(C)S(=O)(=O)c1ccc(Cl)cc1,.,.,8,.
SMILES,p53 PUMA act,STK33 kin inh,NOMO-1 viab,ID4 SMM
C[C@@H]1CCCCO[C@@H](CN(C)Cc2ccc(C(=O)Nc3ccccc3N)cc2)[C@@H](C)CN([C@H](C)CO)C(=O)c2cc(NC(=O)C3CCCCC3)ccc2O1,.,.,123*,.
COC(=O)c1cc(C)sc1NC(=O)COc1ccccc1,18,3,-20,i
C[C@H](CO)N1C[C@H](C)[C@@H](CN(C)Cc2ccc(C(F)(F)F)cc2)Oc2c(NC(=O)Nc3ccc(F)cc3)cccc2C1=O,-10,.,113*,i
C/C1=C/CCC2=CC(OC2=O)C(C)(C)/C=C/C1=O (stereo unspecified),.,3,119*,.
C[C@@H]1CN([C@@H](C)CO)C(=O)Cc2cc(NS(C)(=O)=O)ccc2O[C@@H]1CN(C)S(=O)(=O)c1cccs1,1,3,3,i
C#CCNC(=O)C1=C[C@H](c2ccc(C#C)cc2)[C@@H](CCCO)[C@H](OCC)O1,.,.,.,i
C[C@H](CO)N1C[C@H](C)[C@@H](CN(C)Cc2ccc(C(=O)Nc3ccccc3N)cc2)Oc2c(NS(=O)(=O)c3ccc(F)cc3)cccc2C1=O,.,.,43,.
CCOC(=O)c1c(CSc2nc(C)ccc2C#N)oc2ccc(OC(C)=O)cc12,.,.,117*,.
O=C(CCN1C(=O)c2ccccc2C1=O)Oc1c(-c2ccccc2)oc2ccccc2c1=O,54*,7,44,i
Cc1c(Br)sc2sc(-c3ccnc(SCC(=O)NC(C)C)n3)c(C)c12,.,.,115*,.
Cc1ccc(S(=O)(=O)Nc2cccc3c2O[C@H](CN(C)Cc2ccc(Cl)c(Cl)c2)[C@@H](C)CN([C@@H](C)CO)C3=O)cc1,.,.,37,.
Cc1ccc(S(=O)(=O)c2c(C)nn(C(C)(C)C)c2OC(=O)c2ccccc2Br)cc1,-20,2,105*,i
COC(=O)C1=C(C)NC(C)=C(C(=O)OCCCN2CCC(c3ccccc3)(c3ccccc3)CC2)C1c1cccc([N+](=O)[O-])c1 (stereo unspecified),-19,18,120*,.
Cc1cc(C(=O)Nc2cccc3c2O[C@H](CN(C)Cc2ccc(Oc4ccccc4)cc2)[C@H](C)CN([C@H](C)CO)C3=O)n(C)n1,.,.,19,.
C[C@@H]1CN([C@@H](C)CO)C(=O)c2cc(NS(=O)(=O)c3cccs3)ccc2O[C@H]1CN(C)Cc1ccc(C(=O)O)cc1,.,.,15,.
O=c1cc(O)cc(/C=C/c2ccc(O)c(O)c2)o1,9,.,.,i
Cc1ccc(S(=O)(=O)/C(C#N)=C/Nc2cc(C(F)(F)F)cc(C(F)(F)F)c2)cc1,.,.,89*,.
COc1ccc2[nH]c3c(OC)ncnc3c2c1,81*,.,.,i
COc1ccc(NC(=O)Nc2ccc3c(c2)CC(=O)N([C@H](C)CO)C[C@@H](C)[C@@H](CN(C)Cc2ccc(C(=O)Nc4ccccc4N)cc2)O3)cc1,.,.,90*,.
COc1ccc(S(=O)(=O)Nc2ccc3c(c2)C(=O)N([C@@H](C)CO)C[C@H](C)[C@H](CN(C)Cc2ccc(Oc4ccccc4)cc2)O3)cc1,.,11,123*,.
C[C@H](CO)N1C[C@H](C)[C@H](CN(C)C(=O)Nc2ccccc2F)Oc2ncc(-c3ccc(F)cc3)cc2C1=O,15,.,.,i
COC(=O)c1ccc(C(=O)OC)cc1,.,.,20,.
C[C@@H]1CCCCO[C@H](CN(C)Cc2ccccc2)[C@@H](C)CN([C@H](C)CO)C(=O)c2cc(NC(=O)c3ccncc3)ccc2O1,.,1,-8,.
